# Assay results published in PubChem BioAssay AID1508602 (The Scripps Research Institute Molecular Screening Center, 2020).
# Values joined by “and” are separate entries in the source; they are usually repeats but may differ in a detail not shown here. Equal values may be shown once. Among all 650,000 compounds or so, about 6,800 (1%) were called active. No stated cut-off is given here; in the data, active means activation above about 4.9%; inactive means the rest. The list comes from a sample in which actives are over-represented; it also holds similar structures and randomly drawn compounds. Some compounds were tested as several samples or in several runs, with calls that do not always agree.
# Biological target: G-protein coupled receptor 151 (Homo sapiens) (UniProt Q8TDV0)
# Sequence (Q8TDV0 whole entry, looked up): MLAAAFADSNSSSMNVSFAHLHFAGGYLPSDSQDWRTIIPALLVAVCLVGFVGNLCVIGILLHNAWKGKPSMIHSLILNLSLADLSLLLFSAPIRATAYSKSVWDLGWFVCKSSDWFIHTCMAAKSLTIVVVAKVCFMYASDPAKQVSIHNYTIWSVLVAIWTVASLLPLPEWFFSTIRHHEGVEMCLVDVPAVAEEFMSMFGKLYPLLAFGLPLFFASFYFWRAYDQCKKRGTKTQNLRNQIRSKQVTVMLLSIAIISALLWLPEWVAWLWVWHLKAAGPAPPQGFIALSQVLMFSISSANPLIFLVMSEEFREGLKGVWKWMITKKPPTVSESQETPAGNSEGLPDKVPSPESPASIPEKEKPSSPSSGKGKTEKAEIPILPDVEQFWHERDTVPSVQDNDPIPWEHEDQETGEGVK
# Assay: activators of human GPR151, primary screen, cell-based, PathHunter beta-arrestin, luminescence (AID 1508602);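 further: 0% = median of compound wells and 100% = cells with positive control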
# Conditions: PathHunter beta-arrestin GPR151 cells, at 11.2 µM, stronger effect = higher value
row,SMILES,activation
1,CC(NC(=O)C12CC3CC(CC(C3)C1)C2)c1ccccc1 (stereo unspecified),1.54% (inactive)
2,CCOCCn1c(=O)c2c(nc3n2CCCN3c2ccc(Br)cc2)n(C)c1=O,0.326% (inactive)
3,O=S(=O)(NCC(c1cccnc1)N1CCN(c2ccccc2)CC1)c1ccc(F)cc1 (stereo unspecified),-1.39% (inactive)
4,CC(C)C[C@@H]1NC(=O)[C@@H]2C[C@H](NCc3cn(C)nc3-c3ccccc3)CN2C1=O,2.5% (inactive)
5,Cc1nn(C)c(C)c1-c1nc(Nc2ccc(Oc3ccccc3)cc2)c2ncn(-c3ccsc3)c2n1,0.158% (inactive)
6,CCCCN(C)Cc1cc(Br)ccc1OC,0.319% (inactive)
7,COc1cccc(NC(=O)CCCOc2ccc(C)cc2)c1,0.676% (inactive)
8,COCCNCCOc1ccc(C(C)(C)C)cc1,8.42% (active)
9,COc1ccccc1CNC(=O)C1CCN(Cc2nc(-c3ccccc3C)oc2C)CC1,-0.157% (inactive)
10,CC(C)(C)C(=O)/C=C/c1ccccc1O,0.824% (inactive)
11,CCn1c(C(CC(C)C)NC(=O)C2CC2)nc2cccnc21 (stereo unspecified),-0.148% (inactive)
12,O=C(C1CC1)N1CC[C@H]2[C@H](CCCN2C/C=C/c2ccco2)C1,0.174% (inactive)
13,CCOc1cc2c(cc1OCC)C(c1ccc(OC)c(C)c1)NCC2 (stereo unspecified),0.975% (inactive)
14,CCOc1ccc(S(=O)(=O)c2c[nH]c3cc(OC)c(OC)cc3c2=O)cc1,0.157% (inactive)
15,CC(NC(=O)Cc1ccc(-c2ccccc2)cc1)c1nc(-c2cccnc2)n[nH]1 (stereo unspecified),-0.113% (inactive)
16,CCN(CC)S(=O)(=O)c1ccc(NC(=O)c2ccc(F)cc2)cc1,-0.476% (inactive)
17,CN(Cc1ccno1)C(=O)CC1C(=O)NCCN1Cc1ccoc1 (stereo unspecified),1.36% (inactive)
18,CC(C)CNc1nc2c(c(=O)[nH]c(=O)n2C)n1CC(C)O (stereo unspecified),5.96% (active)
19,S=C(S)NCCc1c[nH]c2ccccc12,-0.43% (inactive)
20,COc1cccc(N2CCN(c3ncnc4c3c(-c3ccccc3)cn4-c3ccccc3)CC2)c1,1.89% (inactive)
21,CCc1nn(CCCN2CCN(c3cccc(Cl)c3)CC2)c(=O)n1CCOc1ccccc1,5.41% (active) and -0.0264% (inactive) and -0.848% (inactive)
22,Cc1ccc(N2C(=O)CC(N3CCN(Cc4ccc(Cl)cc4)CC3)C2=O)cc1Cl (stereo unspecified),5.11% (active)
23,CN1CCN(c2ccc(-c3nc4ccc(C(=O)NCc5ccccc5)cc4s3)cc2)CC1,-0.195% (inactive)

row,SMILES,activation
1,Cc1ccc(OCC(=O)Nc2ccc(C)c(Cl)c2)cc1C,1.59% (inactive)
2,Cc1ccc(N2C(=O)CC(NCc3ccc(F)cc3)C2=O)cc1 (stereo unspecified),-0.0057% (inactive)
3,O=C(C1CC12CCN(Cc1c(F)cccc1F)CC2)N1CCN(Cc2ccccc2)CC1 (stereo unspecified),-0.828% (inactive)
4,Cn1ccc(CC(=O)N2CCOc3ccc(CN4CCCC4)cc3C2)c1,-0.228% (inactive)
5,CN(CC(=O)Nc1ccccc1Cl)S(=O)(=O)c1ccc(F)cc1,-1.27% (inactive)
6,Cc1cccc(-n2nc3c(c2NC(=O)CCC2CCCC2)CS(=O)(=O)C3)c1C,-0.834% (inactive)
7,COc1cccc(C(=O)Nc2sc3c(c2C(N)=O)CCCCCC3)c1,6.65% (active)
8,Cc1ccc(CN2CCOCC2)c(C)c1,0.704% (inactive)
9,O=C1Cc2cc(S(=O)(=O)Nc3cccc(Cl)c3)cc3c2N1CCC3,5.26% (active)
10,OCCC1CN(Cc2ccc3cc(F)ccc3n2)CCN1C1CCCC1 (stereo unspecified),9.5% (active)
11,Cc1ccc(C(=O)COc2ccc(C#N)cc2)c(C)c1,0.546% (inactive)
12,Cc1ccc(N2C(=O)CC(NCCN3CCOCC3)C2=O)cc1 (stereo unspecified),14% (active)
13,COc1ccccc1NC(=O)Nc1ccnn1C1CCN(C(=O)CCc2ccccc2)CC1,0.323% (inactive)
14,COC(=O)Cn1ncc2c3ccccc3n(Cc3cccc(Cl)c3)c2c1=O,4.95% (active)
15,COC(=O)CCC(=O)Nc1ccc(S(=O)(=O)N2CCOCC2)cc1,-0.0636% (inactive)
16,NC(=O)c1nc(-c2cccc(Cl)c2)nc2c1[nH]c(=O)n2-c1ccccc1,-0.457% (inactive)
17,COCCn1c(C)cc(C(=O)CSc2nnc(-c3ccccc3)o2)c1C,9.35% (active)
18,CSc1ncc(C(=O)Nc2ccc(F)cc2C)c(C)n1,-0.309% (inactive)
19,NC(C(=O)N1CCN(C(=O)Nc2ccc3[nH]ncc3c2)CC1)c1cccc(Br)c1 (stereo unspecified),-1.09% (inactive)
20,Cc1nn(-c2ccccc2)c(C)c1/C=N/n1c(=S)[nH]nc(C)c1=O,-0.643% (inactive)
21,O=C(CSc1ccc(F)cc1)Nc1ccccc1-c1nc2ccccc2s1,-0.819% (inactive)
22,CC(C)(C)CN1CCC(Oc2cccc(C(=O)NCC3CC(=O)N(C4CC4)C3)c2)CC1 (stereo unspecified),-0.301% (inactive)
23,Cc1ccc(N2C(=O)CC(NCCc3ccccc3F)C2=O)cc1 (stereo unspecified),0.306% (inactive)
